The entries come from a sample that favours hits as a whole.
HT1080NT lethal = kills 2HG-producing HT-1080-NT fibrosarcoma cells; HT-1080-NT fibrosarcoma viability, CellTiter-Glo ATP luminescence, 48 h; Potency, µM (top dose mostly 46.1 µM), inactives show at the highest dose activity, negative = less viability, usual class: cytotoxic; hit rate 1.6% among 360,000;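 further: NT is the 2HG producing partner of a matched IDH1 knockdown line; potency means the concentration at half of the fitted maximal effect; 0% = DMSO-treated cells and -100% = media-only wells without cells; nearly all actives have a fitted effect of over 55% in size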
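A 48-hour cytotoxicity screen used HT-1080-NT cells plated 2 hours before compound delivery. ATP-based CellTiter-Glo luminescence measured viability, normalized to DMSO and no-cell controls.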
DT40 TDP1 CPT = growth inhibition of DT40 Tdp1-/-;hTDP1 cells with camptothecin (screen for TDP1 inhibitors); Potency, µM (highest dose often 46.2 µM), for the others: at the highest dose activity change, negative = growth inhibition, usual class: inhibitors; AID 686979; chicken DT40 Tdp1-/-;hTDP1 cells + 20 nM CPT, ATP luminescence, 48 h; hit rate 12% among 420,000; further: potency means the concentration at half of the fitted maximal effect; nearly all actives have a fitted effect of over 55% in size
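Chicken DT40 Tdp1-/- cells complemented with human TDP1, 400 cells/well, exposed to compounds plus 20 nM camptothecin for at least 48 h at 37 C; viability read as ATP content by CellTiter-Glo luminescence.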
ALOX12 inh = ALOX12 (human) lipoxygenase inhibition; P18054; AID 1671190; hit rate 1.1% among 580,000; Potency, µM (highest dose often 108 µM), for the others: top-dose activity change, negative = inhibition, hits mostly inhibitors; purified 12hLO, xylenol orange hydroperoxide absorbance; further: potency means the concentration at half of the fitted maximal effect
Target sequence (P18054 whole entry, looked up): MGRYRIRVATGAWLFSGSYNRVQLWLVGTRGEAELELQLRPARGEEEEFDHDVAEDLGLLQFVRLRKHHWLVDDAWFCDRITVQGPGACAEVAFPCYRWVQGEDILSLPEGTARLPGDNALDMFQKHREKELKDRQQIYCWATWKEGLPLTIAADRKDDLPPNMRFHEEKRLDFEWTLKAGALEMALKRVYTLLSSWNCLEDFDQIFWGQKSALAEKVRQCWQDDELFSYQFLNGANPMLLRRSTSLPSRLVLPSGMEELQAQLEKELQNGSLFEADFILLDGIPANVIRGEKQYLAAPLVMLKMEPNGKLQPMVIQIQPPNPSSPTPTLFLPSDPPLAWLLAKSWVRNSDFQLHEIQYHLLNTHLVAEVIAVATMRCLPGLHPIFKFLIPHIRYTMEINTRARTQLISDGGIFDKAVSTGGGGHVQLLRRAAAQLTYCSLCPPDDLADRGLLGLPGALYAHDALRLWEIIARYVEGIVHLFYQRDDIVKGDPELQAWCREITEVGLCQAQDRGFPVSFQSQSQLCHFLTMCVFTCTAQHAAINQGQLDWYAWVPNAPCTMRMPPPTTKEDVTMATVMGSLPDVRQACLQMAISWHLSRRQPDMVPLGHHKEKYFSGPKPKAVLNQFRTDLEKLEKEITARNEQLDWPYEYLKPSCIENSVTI
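Purified human 12hLO at 150 nM in 25 mM Hepes, 0.01% Triton X-100, pH 7.0, preincubated 15 min at room temperature with compound. Reaction started with 40 uM arachidonic acid, 30 min at room temperature. Hydroperoxide measured by Fe-xylenol orange, 573/405 nm absorbance ratio.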
HT1080 IDH1KD tx = HT-1080 IDH1 knockdown cell toxicity (counter line). HT-1080 IDH1 knockdown viability, ATP luminescence, 48 h. Potency, µM (top dose mostly 46.1 µM), for the others: at the highest dose activity, negative = toxicity, most hits filed as cytotoxic. hit rate 2% among 360,000;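 further: potency means the concentration at half of the fitted maximal effect; 0% = DMSO wells and -100% = cell-free medium wells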
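HT-1080-IDH1KD cells (IDH1 knocked down), 750/well in RPMI with 5% FBS, treated with compound 48 h at 37 degrees C. Viability by CellTiter-Glo luminescence, normalised to DMSO and no-cell wells; concentration-response curves classed.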
IL1B secr inh = inflammasome signaling inhibition, IL-1 beta readout | hit rate 4.7% among 360,000 | activity change, % at 57.5 µM | THP-1 LPS/ATP IL-1B secretion, AlphaLISA, 16 h; stronger effect = lower value; in the data active means activity change below about -50%; inconclusive means mostly about -30% to -49%
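Secreted IL-1B measured by AlphaLISA bead assay after 16 h compound exposure of THP-1 cells; compounds (final up to 57.5 uM) added 1 h before LPS (250 ng/mL) and ATP (1.25 mM) stimulation; lower signal means less secretion.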
DT40 TDP1 no CPT = qHTS for Inhibitors of human tyrosyl-DNA phosphodiesterase 1 (TDP1): qHTS in cells in absence of CPT. DT40 Tdp1-/- hTDP1 cells, no CPT, ATP luminescence, 48 h. hit rate 15% among 420,000. Potency, µM (series often up to 46.2 µM), inactives show at the top dose activity change, negative = growth inhibition, hits mostly inhibitors; further: potency means the concentration at half of the fitted maximal effect; nearly all actives have a fitted effect of over 55% in size
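Growth of hTDP1-complemented DT40 Tdp1-knockout cells is measured by ATP luminescence after at least 48 hr compound exposure at 37 °C, with DMSO substituting for the 20 nM CPT used in the parallel screen.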
Active calls of the source: *; [ ] = remark or other dose. Unless noted, the call rests on the fitted dose curve; in most records, active means well fitted curve in the direction sought with a large enough effect; inconclusive means small, poorly fitted or top-dose-only effect, or another doubt; inactive means no such curve, though single readings can be large; an effect the other way counts as inactive or inconclusive. Unless noted, on the % scale 0 is the no-effect control and ±100 the full control effect.

For O=C(c1ccccc1)N1CCn2c(nnc2-c2ccncc2)C1 the results were ALOX12 inh 2.9%[6.33 µM].
For Oc1ccc(F)c(CN2CCN(c3ncc(Cc4ccccc4)cn3)CC2)c1 the results were HT1080NT lethal inconclusive, DT40 TDP1 CPT inconclusive, ALOX12 inh -16.1%, HT1080 IDH1KD tx inconclusive, IL1B secr inh 21.8 and DT40 TDP1 no CPT 25.9µM*.
For Cc1ccc(C(=O)COc2ccccc2-c2ccccc2)cc1 the results were HT1080NT lethal -5.4%, DT40 TDP1 CPT 23.1µM*, ALOX12 inh 5.3%, HT1080 IDH1KD tx 1.8%, IL1B secr inh -3.8 and DT40 TDP1 no CPT 25.9µM*.
`COc1ccc(CCNC(=O)c2cc[nH]c2C2CCCN(C(C)=O)C2)c(OC)c1` (configuration not stated) gave ALOX12 inh 16.1%.
For Cc1ccccc1OCc1nc(C2CN(C(=O)COc3ccc(F)cc3)C2)no1 the results were ALOX12 inh 49.3%.
O=C(NCc1ccccn1)C1CCN(C(=O)c2cc3sccc3n2Cc2ccc(F)cc2)CC1 was read as HT1080NT lethal 0.8%, DT40 TDP1 CPT inconclusive, ALOX12 inh -2.0%, HT1080 IDH1KD tx -19.7%, IL1B secr inh 24.0 and DT40 TDP1 no CPT 23.1µM*.
Screening COc1ccccc1-n1c(SCC(=O)N2CCc3ccccc32)nc2c(c1=O)SCC2 returned HT1080NT lethal -25.8%, DT40 TDP1 CPT 9.2µM*, ALOX12 inh 7.1%, HT1080 IDH1KD tx -18.4%, IL1B secr inh -16.5 and DT40 TDP1 no CPT 7.31µM*.
For Cc1ccc(-n2c(Cl)c(Cl)nc(Cl)c2=O)cc1 the results were HT1080NT lethal 2.59µM*, DT40 TDP1 CPT 0.291µM*, HT1080 IDH1KD tx 2.91µM*, IL1B secr inh -97.3* and DT40 TDP1 no CPT 0.92µM*.
Screening COc1ccccc1N1C(N)=NC(N)=NC1(C)C returned HT1080NT lethal 0.7%, DT40 TDP1 CPT -9.8%, ALOX12 inh 6.3%, HT1080 IDH1KD tx -6.8%, IL1B secr inh 24.2 and DT40 TDP1 no CPT inconclusive.
For CCOC(=O)N1CCN(C(=O)C[C@@H]2C[C@@]3(C(=O)OC)CCCCC=C3N(Cc3ccc4c(c3)OCO4)C2=O)CC1 the results were HT1080NT lethal 0.7%, DT40 TDP1 CPT inconclusive, ALOX12 inh -13.1%, HT1080 IDH1KD tx 4.1%, IL1B secr inh -19.7 and DT40 TDP1 no CPT inconclusive.
For O=C(c1cccc(F)c1)N1CCC2(CC1)CN(c1cccc(-c3ccccc3)c1)C2 the results were DT40 TDP1 CPT inconclusive, ALOX12 inh -4.4%[57.4 µM] and DT40 TDP1 no CPT 16.4µM*.
Screening C[C@H]1[C@@H](NS(=O)(=O)c2cn(C)cn2)CC[C@@]23CCCN2C(=O)CCC[C@@H]13 returned ALOX12 inh 2.7%.
O=C(Nc1nc(-c2cccnc2)cs1)c1cccc([N+](=O)[O-])c1 was read as HT1080NT lethal 8.0%, DT40 TDP1 CPT -16.9%, ALOX12 inh 3.5%, HT1080 IDH1KD tx 0.7%, IL1B secr inh -8.4 and DT40 TDP1 no CPT 23.1µM*.
Screening COc1ccc(NS(=O)(=O)c2ccc3c(c2)CC(C)N3C(=O)C2CCC2)cc1OC (configuration not stated) returned DT40 TDP1 CPT 1.03µM*, ALOX12 inh -0.7% and DT40 TDP1 no CPT 0.651µM*.
`CCn1nccc1C(=O)N1CCC(F)(c2nc(-c3ccncc3)no2)CC1` gave ALOX12 inh 10.3%.
`O=C(NCCCN1CCCC1=O)c1cc(-c2ccc3c(c2)OCO3)nc2ccccc12` gave HT1080NT lethal -1.7%, DT40 TDP1 CPT 16.4µM*, ALOX12 inh inconclusive, HT1080 IDH1KD tx -22.1%, IL1B secr inh 11.9 and DT40 TDP1 no CPT inconclusive.
Cn1cnnc1CC1CCN(C(=O)c2cc3c([nH]c2=O)CCCC3)CC1 was read as ALOX12 inh -13.4%.
O=C1C(=O)c2ccccc2C(O)=C1CCCCl was read as HT1080NT lethal 16.4µM*, DT40 TDP1 CPT 5.8µM*, HT1080 IDH1KD tx inconclusive, IL1B secr inh -66.6* and DT40 TDP1 no CPT 4.11µM*.
O=C(/C=C/c1ccc(S(=O)(=O)NCc2ccco2)cc1)NCc1ccccc1Cl was read as HT1080NT lethal inconclusive, DT40 TDP1 CPT inconclusive, ALOX12 inh -4.2%, HT1080 IDH1KD tx inconclusive, IL1B secr inh inconclusive and DT40 TDP1 no CPT 18.4µM*.
For Cc1ccc(C)c(Oc2ccc(CNC(=O)c3ccc4c(c3)NC(=O)CS4)cn2)c1 the results were ALOX12 inh -40.3%.
`COc1ccc(CNC(=O)/C=C/c2ccc(S(=O)(=O)NCc3ccco3)cc2)cc1OC` gave HT1080NT lethal -5.6%, DT40 TDP1 CPT inconclusive, ALOX12 inh 0.6%, HT1080 IDH1KD tx -1.2%, IL1B secr inh -8.0 and DT40 TDP1 no CPT 25.9µM*.
`C=C1C=C(C(F)F)n2ncc(C(=O)NCc3ccccc3OC)c2N1` gave DT40 TDP1 CPT 10µM* and DT40 TDP1 no CPT inconclusive.
COc1ccc(C(=O)N2CCCCC(NC(=O)NCc3ccco3)C2)cc1 (configuration not stated) was read as ALOX12 inh 83.6%.
Cc1csc(NC(=O)c2cc[n+]([O-])cc2)n1 was read as HT1080NT lethal 0.4%, DT40 TDP1 CPT -3.6%, ALOX12 inh 6.3%, HT1080 IDH1KD tx -15.5%, IL1B secr inh -3.9 and DT40 TDP1 no CPT 2.8%.
For COc1ccc(/C=N/NC(=O)c2cc(-c3ccccc3OC(C)C)nc3ccccc23)cc1CN1CCOCC1 the results were HT1080NT lethal -20.2%, DT40 TDP1 CPT inconclusive, ALOX12 inh -1.7%, HT1080 IDH1KD tx -24.3%, IL1B secr inh inconclusive and DT40 TDP1 no CPT inconclusive.
`S=C(NCCCc1ccccc1)Nc1ccc(Cl)cc1` gave HT1080NT lethal inconclusive, DT40 TDP1 CPT inconclusive, ALOX12 inh 39.8µM*, HT1080 IDH1KD tx inconclusive, IL1B secr inh inconclusive and DT40 TDP1 no CPT inconclusive.

Source: PubChem BioAssay (National Center for Advancing Translational Sciences (NCATS))
